The list is not random: actives were taken first. Their share in the collection is about 12%.
Lassa entry inh: qHTS for Inhibitors of binding or entry into cells for Lassa Virus. Potency, µM (series often up to 37.9 µM), hits mostly inhibitors. AID 540256, 2011. hit rate 1.2% among 300,000. Lassa virus pseudotype entry inhibition, cell reporter; calls by dose curve; tested in HEK293 cells; note: nearly all actives have a fitted effect of over 50% in size
Marburg entry inh: qHTS for inhibitors of binding or entry into cells for Marburg Virus; AID 540276, 2011; Potency, µM (top dose mostly 37.8 µM), hits mostly inhibitors; hit rate 1.8% among 300,000; Marburg virus pseudotyped entry inhibition, cell reporter; calls by dose curve; tested in HEK293 cells
CHX counter: Cycloheximide Counterscreen for Small Molecule Inhibitors of Shiga Toxin; cell reporter, cycloheximide protein synthesis inhibition counterscreen; max response, %; hit rate 12% among 300,000; AID 2314, 2010; in the data active = max response mostly above about 13%, no sharp cut-off; inactive = mostly below about 14%; note: read at 38.3 µM for the half of the compounds with a filed dose
Shiga inhibitor: A qHTS for Small Molecule Inhibitors of Shiga Toxin. Vero cells, Shiga toxin protein synthesis inhibition reporter. inhibition, % at 38.7 µM. hit rate 9.2% among 290,000. AID 2315, 2010; in the data active = inhibition mostly above about 28%, no sharp cut-off; inactive = mostly below about 43%
Large screens that a line does not name were inactive.

COc1cc2c(cc1OC)-c1c(OC)c(OC)c(OC)c3ccnc(c13)C2=O	Lassa entry inh inconclusive, Marburg entry inh 18.4µM
S=C(Nc1ccc(N2CCOCC2)cc1)Nc1ccc2snnc2c1	none (no result: Lassa entry inh, Marburg entry inh)
COc1cccc(CN(C)C(=O)c2cccc(OCc3ccccc3)c2)c1	Lassa entry inh inconclusive, Marburg entry inh inconclusive
N#Cc1ccccc1OCC(=O)Nc1ccc2c(c1)OCCCO2	CHX counter 49.8, Shiga inhibitor 77.3
CCOC(=O)c1c(S(=O)(=O)N2CCC(C(=O)Nc3ccc(F)cc3F)CC2)c(C)n(C)c1C	none (no result: Marburg entry inh, CHX counter, Shiga inhibitor)
CC(=O)Nc1ccc(S(=O)(=O)NCCC(=O)N2CCc3ccccc32)cc1	Marburg entry inh inconclusive
O=C(CSc1nnc2ccc3ccccc3n12)Nc1ccccc1Cl	none (no result: CHX counter, Shiga inhibitor)
COc1ccccc1CNC(=O)CCCCn1c(=O)c2ccccc2n(Cc2ccccc2F)c1=O	none (no result: CHX counter, Shiga inhibitor)
Fc1ccc(C2=NNC(=NCc3ccccc3)SC2)cc1F	Marburg entry inh inconclusive, CHX counter 34, Shiga inhibitor 64
CCCc1nc2ccc(NC(C)=O)cc2c(=O)n1Cc1ccc(Cl)cc1	Marburg entry inh inconclusive, CHX counter 43, Shiga inhibitor 90
O=C(CSc1nc2ccccc2[nH]1)Nc1ccc2c(c1)CCC2	none
COc1nc(N/N=C/c2ccc(C)cc2)nc(N2CCCCC2)n1	none
O=c1c2cccnc2[nH]c(=S)n1CCCN1CCN(c2ccc(F)cc2)CC1	Lassa entry inh 5.8µM, Marburg entry inh 4.61µM
Cc1ccc2[nH]c(SCC(=O)N3CCOCC3)nc2c1C	CHX counter 52.2, Shiga inhibitor 97.9
CC(C)CN(C(=O)CCCSc1nc2ccccc2[nH]1)c1c(N)n(Cc2ccccc2)c(=O)[nH]c1=O	none (no result: CHX counter, Shiga inhibitor)
CC1CCc2noc(NC(=O)c3ccccc3[N+](=O)[O-])c2C1 (centres undefined)	none (no result: CHX counter, Shiga inhibitor)
CN(C)CCn1nnc2c(=O)oc3ccccc3c21	none
CCc1ccc(CN2CCN(c3ncccn3)CC2)cc1	CHX counter 26.5 (no result: Lassa entry inh, Marburg entry inh, Shiga inhibitor)
Cc1ccc(-c2noc(CSc3nnc(C)n3-c3ccc(C)cc3)n2)cc1	Lassa entry inh inconclusive (no result: CHX counter, Shiga inhibitor)
COc1ccc(NC(=O)CN2CCN(Cc3ccc(F)cc3)S2(=O)=O)cc1Cl	none (no result: Marburg entry inh, CHX counter, Shiga inhibitor)
CC1CCc2onc(C(=O)NCc3ccco3)c2C1 (centres undefined)	CHX counter 38, Shiga inhibitor 85
CC12CCC(=O)N1C(C(=O)Nc1ccc(Cl)c(S(=O)(=O)N3CCCCC3)c1)CS2 (centres undefined)	Marburg entry inh inconclusive (no result: CHX counter, Shiga inhibitor)
Cc1ccc(NC(=O)CSc2ncn[nH]2)cc1	Marburg entry inh inconclusive, CHX counter 14
CSc1nsc(SCc2ccc(F)cc2)n1	CHX counter 13
Cc1cc(C(=O)Nc2c(F)cc(F)cc2Br)n(-c2ccccc2)n1	Marburg entry inh inconclusive
CCCNC(=O)OC[C@H]1O[C@H](CCON=C(C)CCN2CCCCc3nc(C)c(C)cc32)C=C[C@H]1Oc1ccc(OC)cc1	none (no result: Lassa entry inh, CHX counter, Shiga inhibitor)
Oc1ccc(-c2nccc(-c3ccccn3)n2)cc1	CHX counter 80.8, Shiga inhibitor 88.4 (no result: Lassa entry inh, Marburg entry inh)
CCc1ccc(NC(=O)CN2C(=O)c3cccc4cccc2c34)cc1	none (no result: CHX counter, Shiga inhibitor)
Cc1cc(C)c(S(=O)(=O)N2CCN(C(=O)c3ccc(-n4cncn4)c([N+](=O)[O-])c3)CC2)c(C)c1	Lassa entry inh inconclusive (no result: CHX counter, Shiga inhibitor)
O=C(CCNC(=O)c1ccc(Cl)cc1)NCc1ccccc1Cl	Lassa entry inh inconclusive (no result: CHX counter, Shiga inhibitor)
O=C(NC1CCN(C(=O)Nc2ccc(F)cc2)CC1)c1ccccc1F	none
CN(C)C(CNC(=O)c1cc(S(=O)(=O)N(C)c2ccccc2)ccc1Cl)c1cccs1 (centres undefined)	Marburg entry inh inconclusive
COCCCNc1nc(-c2ccc(Cl)cc2)nc2ccccc12	Lassa entry inh inconclusive, Marburg entry inh 11µM
Oc1ccc2ccccc2c1/C=N/c1nccs1	none
COc1ccc(C(c2c(O)ccc3ccccc23)N2CCOCC2)c(OC)c1 (centres undefined)	Shiga inhibitor 65
ClCCn1cnc2c(SCc3ccccc3)ncnc21	Lassa entry inh inconclusive, Marburg entry inh 0.89µM (no result: CHX counter, Shiga inhibitor)
O=C(N/N=C/c1ccc(N2CCOCC2)cc1)C1CC1	Shiga inhibitor 45
Cc1nn(-c2ccccc2)c(C)c1/C=N/NC(=O)CSc1nnc(-c2ccccc2)n1-c1ccc(Cl)cc1	Lassa entry inh inconclusive, Marburg entry inh inconclusive
CCOC(=O)c1cnc2sc3c(n2c1=O)CCCC3	CHX counter 42.7, Shiga inhibitor 92.5
COC(=O)c1cnn(-c2ccccc2)c1N	none (no result: Lassa entry inh, Marburg entry inh)
CN1CCSc2ccc(C(=O)NCc3ccccc3)cc21	Marburg entry inh inconclusive, CHX counter 10.0, Shiga inhibitor 24.6
CCOC(=O)C1CCN(C(=O)Nc2ccc3c(c2)nc(C)n3C)CC1	CHX counter 49, Shiga inhibitor 53
Cc1ccc(S(=O)(=O)N(C)CC(=O)N2CCCCCCC2)cc1	none (no result: CHX counter, Shiga inhibitor)
COc1ccc(OCc2cc(C(=O)NC3CCc4ccccc43)no2)c(Cl)c1 (centres undefined)	none
O=C(Nc1nc2ccccc2[nH]1)c1ccccc1F	Lassa entry inh 0.28µM, Marburg entry inh 0.32µM
O=C(NCc1cccnc1)c1ccc2c(c1)N(Cc1ccccc1)CCS2	Marburg entry inh inconclusive
O=C(NC(=S)Nc1ccccc1O)c1ccc(Cl)cc1Cl	CHX counter 30.4, Shiga inhibitor 94.2
[O-]/C(=C(\C(=S)NCCN1CCOCC1)[n+]1ccccc1)c1ccc(Cl)s1	none
CC1C/C(=N\NC(=O)c2ccc([N+](=O)[O-])cc2)CC(C)(C)C1 (centres undefined)	none (no result: Lassa entry inh, Marburg entry inh)
COc1ccc(/C=N/Nc2snc(SC)c2C#N)cc1OC	Lassa entry inh 6.31µM, Marburg entry inh inconclusive, CHX counter 34.8, Shiga inhibitor 97.5
O=C(CSc1nnnn1-c1ccccc1)c1ccco1	CHX counter 36 (no result: Lassa entry inh, Marburg entry inh)
CC(=O)Nc1sc2c(c1C#N)CCCCC2	CHX counter 18
CC(C)Oc1ccc(Cc2cnc(=S)[nH]c2N)cc1	none (no result: Lassa entry inh, Marburg entry inh)
Cc1ccc(-c2csc3nc(C)n(N)c(=O)c23)o1	CHX counter 46, Shiga inhibitor 47
Nc1c(Cl)ncnc1N/N=C/c1ccc2ccccc2n1	Lassa entry inh inconclusive, Marburg entry inh 16µM, CHX counter 69, Shiga inhibitor 121
Cc1ccn2c(C=O)c(-c3ccc(F)cc3)c(C=O)c2c1	CHX counter 28 (no result: Lassa entry inh, Marburg entry inh)
C/C(=N\Nc1nc2ccccc2s1)c1ccc(Br)s1	Lassa entry inh inconclusive, Marburg entry inh inconclusive, CHX counter 19, Shiga inhibitor 41
Cc1ccc(C(=O)/C=C/c2cn(CC(O)CN3CCOCC3)c3ccccc23)cc1 (centres undefined)	Marburg entry inh inconclusive, CHX counter 29.7
COc1ccc(CCNc2oc(COc3ccc(Br)cc3)nc2C#N)cc1OC	none (no result: Lassa entry inh, Marburg entry inh)
COC(=O)C1=C(C)N(CCc2cc(OC)c(OC)c(OC)c2)C(=O)NC1c1ccc(Br)cc1 (centres undefined)	none (no result: CHX counter, Shiga inhibitor)
Cc1ccc(N=CC2=C(O)CC(c3ccco3)CC2=O)cc1 (centres undefined)	Marburg entry inh inconclusive, CHX counter 21.1
Cc1ccc(-c2csc(-c3ccncc3)n2)cc1	CHX counter 25.9, Shiga inhibitor 95.8 (no result: Lassa entry inh, Marburg entry inh)
CCOC(=O)C1=C(CS(=O)(=O)c2ccc(C)c(C)c2)NC(=O)NC1c1ccccc1OCC (centres undefined)	none (no result: CHX counter, Shiga inhibitor)

From PubChem BioAssay
